Measured values from PubChem BioAssay AID463165 (Johns Hopkins Ion Channel Center, 2010).
About 1,400 (0.45%) of roughly 310,000 compounds were called active.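 Rule for the calls: active = B-score, a plate-corrected calcium signal, over three deviations above library mean, with baseline fluorescence within five deviations of library mean; inactive = the rest.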 Only a selection was taken, and actives are over-represented in it overall.

Each molecule was assayed against Regulator of G-protein signaling 4 (Homo sapiens) (UniProt P49798) (assay: RGS4 inhibitors, primary screen, cell-based, HEK293 M3R inducible RGS4, calcium flux (AID 463165;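 note: RGS4 expression induced by doxycycline in cells with stable M3 receptor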;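 for B-score: B-score is computed from the integrated fluorescence ratio over baseline after carbachol; higher B-score means a larger calcium signal and so more RGS4 inhibition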)). Settings: Fluo-4 calcium flux, at 10 µM, triggered by carbachol at its EC20; hits give high values.
Regulator of G-protein signaling 4 (Homo sapiens), sequence (P49798 whole entry, looked up): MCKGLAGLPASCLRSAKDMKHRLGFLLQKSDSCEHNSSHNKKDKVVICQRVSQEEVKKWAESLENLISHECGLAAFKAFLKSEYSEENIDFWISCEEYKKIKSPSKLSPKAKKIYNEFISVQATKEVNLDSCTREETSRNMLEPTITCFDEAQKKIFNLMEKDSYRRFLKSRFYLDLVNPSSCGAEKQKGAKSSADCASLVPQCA

Compound | B-score
CN(C)c1ccc(CNC2C3CC4CC(C3)CC2C4)cc1 (stereo unspecified) | inactive
O=C(O)C(c1ccccc1)N1C(=O)/C(=C\c2ccc(-c3cccc(Cl)c3)o2)SC1=S (stereo unspecified) | 10.3 (active)
CCOC(=O)c1ccccc1NC(=O)COC(=O)CCC(=O)N1CCOCC1 | inactive
O=c1[nH]c(N2CCOCC2)nc2ccccc12 | inactive
COc1cc(/C=C2/C(=O)NN(c3ccc(F)cc3)C2=O)cc([N+](=O)[O-])c1O | inactive
O=C(/C=C/c1ccc(Cl)c([N+](=O)[O-])c1)c1ccc(O)cc1 | 6.92 (active)
CCCCCN(C(=O)CCC(=O)OCC(=O)NC1CCC(C)CC1)c1c(N)n(CCCC)c(=O)[nH]c1=O (stereo unspecified) | inactive
CC(C)CN(C(=O)CN1CCN(S(=O)(=O)c2ccccc2)CC1)c1c(N)n(CC(C)C)c(=O)[nH]c1=O | inactive
CC(=O)NCC(O)c1ccc([N+](=O)[O-])cc1 (stereo unspecified) | inactive
O=C(CSCc1ccccc1)Nc1ccccc1 | inactive
Cc1ccc2c(c1)N(CC(=O)NCCc1ccc(Cl)cc1)C(=O)c1cccnc1O2 | inactive
Cc1nc2ccccc2c(=O)n1-c1ccc(NS(=O)(=O)c2ccc(F)cc2F)cc1 | inactive
Cc1ccc(NC(=O)N2CCC(c3nc4c(nnn4Cc4c(F)cccc4Cl)c(=O)[nH]3)CC2)cc1 | inactive
CCN(CC)S(=O)(=O)c1ccc(N2CC(C(=O)NCc3cccnc3)CC2=O)cc1 (stereo unspecified) | inactive
COC(=O)/C=C(\Oc1ccccc1)C1(O)CCCCC1 | inactive
C=CCOc1ccc(/C=C2/C(=O)ON=C2C)cc1OCC | 9.13 (active)

Compound | B-score
Cc1ccc(C(=O)/C=C/c2c(C)nn(-c3ccccc3)c2Cl)cc1 | inactive
NC(=O)NC(=O)CSc1nc2cc([N+](=O)[O-])ccc2n1-c1cccc(C(F)(F)F)c1 | inactive
CS(=O)(=O)c1ccc(C(=O)OCC(=O)NNC(=O)COc2ccc(Cl)cc2)cc1 | inactive
COc1ccc(NC(=O)/C(Cl)=C(/Cl)S(=O)Cc2ccc(C)cc2)cn1 (stereo unspecified) | 5.83 (active)
NS(=O)(=O)c1ccc(CCNC(=O)c2ccc([N+](=O)[O-])cc2[N+](=O)[O-])cc1 | inactive
O=C(Nc1ccc(F)cc1)N1CCCC(c2nc3c(nnn3Cc3ccccc3Cl)c(=O)[nH]2)C1 (stereo unspecified) | inactive
S=c1[nH]nc(-c2cccs2)n1/N=C/c1cccs1 | inactive
Cc1ccc(Sc2cc(N3CCOCC3)nc(-c3ccccc3)n2)cc1 | 8.43 (active)
Oc1ccc(/C=N/Nc2ccc(C(F)(F)F)cn2)cc1O | 9.02 (active)
CCOc1ccccc1NC(=O)Cc1cccs1 | inactive
Cc1nc(-c2ccccc2)sc1C(=O)/C=C/c1ccccc1 | 11.9 (active)
CCCc1nn(C)c2c(=O)[nH]c(-c3cc(S(N)(=O)=O)ccc3OCC)nc12 | inactive
CN(C)c1ccc(/C=C/C(=O)c2ccc(C(C)(C)C)cc2)cc1[N+](=O)[O-] | inactive
O=C1NN(c2ccccc2)C(=O)/C1=C/c1ccc(-c2cccc(C(=O)O)c2)o1 | inactive
CCC(C)c1ccc(O)c(/C=N/O)c1 (stereo unspecified) | inactive
